For test [1], the target named is Serine/threonine-protein kinase 26 (Homo sapiens) (UniProt Q9P289). The following applies: at 1 µM.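 Also: mean inhibition of MST4 kinase activity, reported from the GSK PKIS inhibitor-set screening panel.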
Test [2] deals with Serine/threonine-protein kinase PAK 1 (Homo sapiens) (UniProt Q13153). The following applies: at 0.1 µM.
For test [3] the target is unchanged. The following applies: at 1 µM.
Test [4] concerns the target Serine/threonine-protein kinase PAK 2 (Homo sapiens) (UniProt Q13177). The following applies: at 0.1 µM.
For test [5] the target is unchanged. The settings on record: at 1 µM.
Test [6] addresses Serine/threonine-protein kinase PAK 3 (Homo sapiens) (UniProt O75914). The following applies: at 0.1 µM.
Test [7] has the same target. The following applies: at 1 µM.
Test [8] has as its target Serine/threonine-protein kinase PAK 5 (Homo sapiens) (UniProt Q9P286). The settings on record: at 0.1 µM.
For test [9] the target is unchanged. The settings on record: at 1 µM.
Test [10] addresses Serine/threonine-protein kinase PAK 6 (Homo sapiens) (UniProt Q9NQU5). The settings on record: at 0.1 µM.

Serine/threonine-protein kinase PAK 1 (Homo sapiens), sequence (Q13153 whole entry): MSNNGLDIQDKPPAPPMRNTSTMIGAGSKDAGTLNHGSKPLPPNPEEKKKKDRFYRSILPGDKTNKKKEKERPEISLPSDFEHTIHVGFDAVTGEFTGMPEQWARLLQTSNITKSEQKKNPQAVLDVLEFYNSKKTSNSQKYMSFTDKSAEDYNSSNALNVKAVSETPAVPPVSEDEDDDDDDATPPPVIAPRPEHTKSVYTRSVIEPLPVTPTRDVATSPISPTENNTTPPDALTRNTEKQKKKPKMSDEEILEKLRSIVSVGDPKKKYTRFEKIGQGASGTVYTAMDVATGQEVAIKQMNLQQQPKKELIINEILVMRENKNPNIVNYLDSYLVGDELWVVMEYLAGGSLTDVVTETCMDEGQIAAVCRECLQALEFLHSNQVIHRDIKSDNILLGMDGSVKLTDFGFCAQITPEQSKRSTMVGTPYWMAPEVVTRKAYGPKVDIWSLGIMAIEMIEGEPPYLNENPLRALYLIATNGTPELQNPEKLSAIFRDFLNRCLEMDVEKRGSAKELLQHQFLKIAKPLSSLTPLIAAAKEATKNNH
Serine/threonine-protein kinase PAK 5 (Homo sapiens), sequence (Q9P286 whole entry, looked up): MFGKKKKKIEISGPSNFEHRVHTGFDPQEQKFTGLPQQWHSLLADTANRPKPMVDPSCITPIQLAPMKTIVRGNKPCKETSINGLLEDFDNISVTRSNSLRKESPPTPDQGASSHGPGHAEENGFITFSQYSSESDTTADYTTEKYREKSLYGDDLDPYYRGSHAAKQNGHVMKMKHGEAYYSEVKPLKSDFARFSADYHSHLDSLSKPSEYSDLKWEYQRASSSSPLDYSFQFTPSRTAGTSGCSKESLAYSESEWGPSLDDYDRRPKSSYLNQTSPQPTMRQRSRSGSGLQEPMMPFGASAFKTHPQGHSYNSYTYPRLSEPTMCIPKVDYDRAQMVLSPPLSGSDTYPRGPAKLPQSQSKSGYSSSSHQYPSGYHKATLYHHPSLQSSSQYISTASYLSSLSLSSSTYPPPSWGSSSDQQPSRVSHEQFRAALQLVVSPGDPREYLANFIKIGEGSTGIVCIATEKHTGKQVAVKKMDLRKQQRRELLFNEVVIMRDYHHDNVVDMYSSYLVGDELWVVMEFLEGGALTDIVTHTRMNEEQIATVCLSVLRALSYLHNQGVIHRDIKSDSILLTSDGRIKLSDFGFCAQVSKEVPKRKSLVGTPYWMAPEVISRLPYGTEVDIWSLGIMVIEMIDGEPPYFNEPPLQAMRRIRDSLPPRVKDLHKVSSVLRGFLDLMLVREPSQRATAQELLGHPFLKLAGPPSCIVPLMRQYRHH
Serine/threonine-protein kinase PAK 2 (Homo sapiens), sequence (Q13177 whole entry): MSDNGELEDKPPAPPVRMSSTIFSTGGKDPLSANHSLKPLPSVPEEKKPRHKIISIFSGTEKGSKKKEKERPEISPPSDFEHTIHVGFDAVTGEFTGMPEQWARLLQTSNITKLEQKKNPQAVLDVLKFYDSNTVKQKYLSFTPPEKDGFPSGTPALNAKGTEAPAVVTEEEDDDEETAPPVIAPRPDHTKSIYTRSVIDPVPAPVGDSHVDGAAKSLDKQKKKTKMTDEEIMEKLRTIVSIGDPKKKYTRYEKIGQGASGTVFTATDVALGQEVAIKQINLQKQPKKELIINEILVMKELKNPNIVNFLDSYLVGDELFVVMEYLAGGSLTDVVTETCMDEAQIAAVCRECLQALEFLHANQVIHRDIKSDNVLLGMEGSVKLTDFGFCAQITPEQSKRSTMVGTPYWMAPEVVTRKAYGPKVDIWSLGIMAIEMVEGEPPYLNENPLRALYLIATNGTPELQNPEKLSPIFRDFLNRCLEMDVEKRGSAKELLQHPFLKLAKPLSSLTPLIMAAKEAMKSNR
Serine/threonine-protein kinase PAK 6 (Homo sapiens), sequence (Q9NQU5 whole entry, looked up): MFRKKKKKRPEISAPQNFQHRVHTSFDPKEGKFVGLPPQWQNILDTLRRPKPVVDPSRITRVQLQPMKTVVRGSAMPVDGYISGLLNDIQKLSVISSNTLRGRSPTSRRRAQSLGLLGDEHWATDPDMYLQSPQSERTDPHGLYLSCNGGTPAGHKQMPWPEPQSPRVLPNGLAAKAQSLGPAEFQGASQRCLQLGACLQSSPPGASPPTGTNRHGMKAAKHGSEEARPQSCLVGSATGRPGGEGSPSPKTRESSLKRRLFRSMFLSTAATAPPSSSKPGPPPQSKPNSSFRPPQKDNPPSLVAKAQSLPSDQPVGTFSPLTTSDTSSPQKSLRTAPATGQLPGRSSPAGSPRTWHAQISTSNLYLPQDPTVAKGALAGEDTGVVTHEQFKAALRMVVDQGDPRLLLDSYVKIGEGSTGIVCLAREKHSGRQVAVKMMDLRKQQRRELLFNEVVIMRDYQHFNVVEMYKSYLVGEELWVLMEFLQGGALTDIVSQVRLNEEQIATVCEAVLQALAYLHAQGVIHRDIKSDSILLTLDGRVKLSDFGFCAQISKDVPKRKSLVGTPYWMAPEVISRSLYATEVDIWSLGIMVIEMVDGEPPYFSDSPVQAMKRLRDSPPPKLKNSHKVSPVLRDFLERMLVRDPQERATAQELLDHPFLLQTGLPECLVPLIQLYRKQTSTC
Serine/threonine-protein kinase PAK 3 (Homo sapiens), sequence (O75914 whole entry, looked up): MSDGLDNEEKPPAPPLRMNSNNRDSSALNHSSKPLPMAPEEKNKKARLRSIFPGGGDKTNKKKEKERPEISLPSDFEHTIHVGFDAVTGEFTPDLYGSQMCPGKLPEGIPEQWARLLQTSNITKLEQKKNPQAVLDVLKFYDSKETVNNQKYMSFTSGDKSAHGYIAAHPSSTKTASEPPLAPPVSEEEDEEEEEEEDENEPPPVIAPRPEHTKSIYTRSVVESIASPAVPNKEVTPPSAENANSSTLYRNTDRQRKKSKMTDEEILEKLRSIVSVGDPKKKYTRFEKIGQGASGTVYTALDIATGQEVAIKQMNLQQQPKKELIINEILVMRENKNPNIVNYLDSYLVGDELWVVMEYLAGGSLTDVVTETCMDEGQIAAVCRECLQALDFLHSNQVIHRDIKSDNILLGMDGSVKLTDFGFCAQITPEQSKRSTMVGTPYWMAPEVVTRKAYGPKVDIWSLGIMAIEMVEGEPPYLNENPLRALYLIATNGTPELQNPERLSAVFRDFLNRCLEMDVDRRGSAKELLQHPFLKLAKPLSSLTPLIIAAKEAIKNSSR
Serine/threonine-protein kinase 26 (Homo sapiens), sequence (Q9P289 2-416 limits assumed): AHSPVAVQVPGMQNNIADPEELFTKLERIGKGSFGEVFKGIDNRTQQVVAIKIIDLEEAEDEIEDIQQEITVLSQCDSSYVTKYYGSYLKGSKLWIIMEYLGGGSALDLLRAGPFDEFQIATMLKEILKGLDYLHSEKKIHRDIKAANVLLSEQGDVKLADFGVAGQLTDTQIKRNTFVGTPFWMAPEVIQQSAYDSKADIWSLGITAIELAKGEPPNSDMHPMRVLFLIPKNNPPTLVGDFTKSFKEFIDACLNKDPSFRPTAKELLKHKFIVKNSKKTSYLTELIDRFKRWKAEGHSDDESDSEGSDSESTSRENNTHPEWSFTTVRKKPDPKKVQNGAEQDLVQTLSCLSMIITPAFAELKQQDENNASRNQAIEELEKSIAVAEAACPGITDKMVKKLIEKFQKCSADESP

Turning to `NC(=O)c1cccc(Nc2nccc(Nc3cccc(F)c3)n2)c1`, the inhibition (in general, the change of the read-out against control, counted positive when it falls) in test [1] was 2.97%; in test [2] it was 0.29%; in test [3] it was 2.79%; in test [4], 0.32%; in test [5], 0.69%; in test [6], 0.23%. For the same compound, the figures for the inhibition in test [7], in [8] and in [9] were 2.37%, -1.35% and 1.21%, respectively.

As for `Oc1cccc(-c2nc(-c3ccccc3)[nH]c2-c2ccncc2)c1`, the inhibition in [1] was 4.67%; in [2] it was 6.65%; in test [3], 6.51%; in test [4], 2.18%; in test [5], 1.52%; in test [6] it was 3.47%. In addition, the inhibition in [7] was 3.48%; in test [8], 11.4%; in test [9], 15.7%.

Regarding `NS(=O)(=O)c1cccc(-c2cc3ccncc3cc2OCc2ccccc2)c1`, the inhibition in [1] is -3.77%; in test [2], 7.59%; in [3] it was 6.92%; in test [4], 3.01%; in [5], 2.6%; in test [6], 4.78%. Moreover, the inhibition is 7.31% in test [7], -0.43% in test [8], -0.51% in test [9] and -0.02% in test [10].

Turning to `CN(C)C(=O)O[C@H]1CN[C@H](C#Cc2cc3ncnc(Nc4ccc(OCc5cccc(F)c5)c(Cl)c4)c3s2)C1`, the inhibition is -0.62% in test [1]; 4.28% in test [2]; 2.22% in [3]; 1.72% in test [4]; -0.31% in test [5]; 2.53% in test [6]. Besides, the inhibition in test [7] amounted to 4.3%; in test [8], 4.8%; in test [9], 1.82%; in [10] it was 9.3%.

For `Cc1cc(-c2ccccn2)cc(C)c1/C=C/c1cncc(-c2nn[nH]n2)c1`, the inhibition in test [1] came to 5.19%; in test [2] it was 6.38%; in test [3] it was 6.81%; in test [4], 1.95%; in test [5] it was 2.95%; in [6] it was 4.9%. Also, the inhibition amounted to 5.22% in test [7], 1.64% in test [8] and 0.08% in test [9].

Regarding `CS(=O)(=O)CCNCc1nc(-c2ccc3ncnc(Nc4ccc(OCc5cccc(C(F)(F)F)c5)cc4)c3c2)cs1`, the inhibition in [1] was 1.5%; in test [2] it was 1.25%; in [3] it was 3.12%; in test [4], -0.05%; in [5] it was -0.1%; in test [6], 2.76%. In addition, the values for the inhibition in test [7], in test [8] and in test [9] were 5.04%, 2.81% and 1.26%, respectively.

`COc1cc(Nc2nccc(-c3cnn4ncccc34)n2)cc(OC)c1`: the inhibition is 4.52% in test [1]; -0.14% in [2]; 2.57% in test [3]; -0.1% in [4]; 2.59% in [5]; 0.77% in [6]. The inhibition in test [7] is 3.43%; in [8], -6.63%; in [9] it was 9.42%; in [10] it was -2.46%.

With `COC(=O)c1cncc(/C=C/c2c(C)cc(O)cc2C)c1`, the inhibition is -1.43% in test [1]; 4.61% in test [2]; 0.91% in [3]; 2.48% in test [4]; 0.99% in test [5]; 4.48% in test [6]. In addition, the inhibition in test [7] was determined as 4.33%; in test [8], 9.23%; in test [9], 2.77%; in test [10], 1.5%.

As to `Cc1ccc(Nc2ccnc(Nc3cccc(C(N)=O)c3)n2)cc1O`, the inhibition was determined as 2.75% in test [1]; 5.46% in test [2]; 8.57% in [3]; 1.77% in [4]; 1.45% in [5]; 3.06% in test [6]. The values for the inhibition in [7], in test [8] and in test [9] were 3.98%, 5.17% and 11.2%, respectively.

On to `O=C1Nc2ccc(-c3cccnc3)cc2C1=Cc1cc(Br)c(O)c(Br)c1`, for which the inhibition in [1] amounted to 36%; in [2] it was 6.15%; in [3], 6.31%; in test [4], 2.5%; in [5], 2.17%; in test [6] it was 4.09%. The inhibition in test [7] is 4.77%; in test [8], 0.53%; in test [9] it was -0.35%; in test [10], -0.06%.

On to `CCOc1nccc2c1nc(-c1nonc1N)n2CC`, for which the inhibition in [1] is -0.82%; in [2] it was 5.11%; in [3], 2.07%; in test [4] it was 0.86%; in test [5], 1.74%; in [6], 3.24%. For the same compound, the inhibition was 4.4% in test [7], 7.54% in test [8], 6.11% in [9] and 5.85% in test [10].

For the compound `O=C1Nc2ccccc2/C1=C/Nc1ccc2[nH]c(=O)[nH]c2c1`, the inhibition in test [1] worked out at 2.72%; in test [2] it was 10.5%; in test [3], 7.51%; in [4], 0.87%; in [5], 1.53%; in test [6] it was 7.05%. Further, the inhibition in test [7] was 5.03%; in test [8] it was 5.25%; in test [9], 3.2%; in test [10] it was -6.58%.

Regarding `NS(=O)(=O)c1ccc(-c2cc3ccncc3cc2OCc2ccccc2)cc1`, the inhibition in test [1] was found to be 0.38%; in test [2], 5.31%; in [3], 6.13%; in [4] it was 1.08%; in test [5], 0.46%; in [6], 3.48%. For the same compound, the values for the inhibition in [7], in [8] and in test [9] were 4.21%, 1.12% and -3.7%, respectively.

For `Cc1ccc2c(-c3ccnc(Nc4ccc5c(c4)OCCO5)n3)c(-c3ccc(C(F)(F)F)cc3)nn2n1`, the inhibition is 0.53% in test [1]; 0.57% in test [2]; 2.13% in test [3]; 0.68% in test [4]; -0.11% in test [5]; 2% in [6]. The inhibition is 0.74% in test [7], -9.67% in [8], -4.92% in test [9] and 7.58% in [10].

Turning to `NC(=O)c1sc(-n2cnc3ccccc32)cc1OCc1ccccc1Br`, the inhibition in test [1] was -2.12%; in [2], 6.29%; in [3] it was 10%; in [4] it was 1.42%; in [5], 2.45%; in [6], 4.83%. Also, the inhibition in test [7] was determined as 5.89%; in test [8], 2.59%; in test [9], 5.06%.

`O=S(=O)(CCOCc1ccc(-c2ccc3ncnc(Nc4ccc(OCc5cccc(F)c5)c(Cl)c4)c3c2)o1)c1ccccc1`: the inhibition in test [1] was 0.25%; in test [2] it was 4.98%; in [3] it was 5.84%; in test [4], -0.35%; in test [5], 0.7%; in test [6], 0.57%. For the same compound, the results for the inhibition in [7], in [8] and in test [9] were 2.12%, 0.21% and -1.3%, respectively.

`Cc1cc(O)cc(C)c1/C=C/c1cncc(C(=O)N(C)C)c1`: the inhibition was 1.13% in test [1]; 2.77% in test [2]; 6.81% in [3]; 1.73% in test [4]; 0.38% in [5]; -0.76% in test [6]. The inhibition in test [7] stood at 2.83%; in [8] it was 3.14%; in [9], 6.26%; in [10] it was 7.18%.

These data come from ChEMBL document CHEMBL1961873, “Compounds: GSK PKIS; Assays: Nanosyn kinase panel” (2012).
